Screening results from PubChem BioAssay.
IL1B secr inh – blocks inflammasome-driven IL-1 beta release; 360,000 compounds, 4.7% hits; AID 743279; activity change, % at 57.5 µM; THP-1 LPS/ATP IL-1B secretion, AlphaLISA, 16 h; active compounds read low; in the data active means activity change below about -50%; inconclusive means mostly about -30% to -49%
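Secreted IL-1B measured by AlphaLISA bead assay after 16 h compound exposure of THP-1 cells; compounds (final up to 57.5 uM) added 1 h before LPS (250 ng/mL) and ATP (1.25 mM) stimulation; lower signal means less secretion.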
RORg inh – inhibitors of mouse ROR gamma transcriptional activity; Drosophila S2 Gal4-RORgamma UAS-luciferase reporter, 20 h; Potency, µM (titrated, usually from 53.6 µM), inactives show top-dose activity change, negative = inhibition, hits mostly inhibitors; 310,000 compounds, 5.4% hits; AID 2551; further: potency means the concentration at half of the fitted maximal effect; nearly all actives have a fitted effect of over 60% in size
Target sequence (P51450 whole entry, looked up, the tested form may be a part): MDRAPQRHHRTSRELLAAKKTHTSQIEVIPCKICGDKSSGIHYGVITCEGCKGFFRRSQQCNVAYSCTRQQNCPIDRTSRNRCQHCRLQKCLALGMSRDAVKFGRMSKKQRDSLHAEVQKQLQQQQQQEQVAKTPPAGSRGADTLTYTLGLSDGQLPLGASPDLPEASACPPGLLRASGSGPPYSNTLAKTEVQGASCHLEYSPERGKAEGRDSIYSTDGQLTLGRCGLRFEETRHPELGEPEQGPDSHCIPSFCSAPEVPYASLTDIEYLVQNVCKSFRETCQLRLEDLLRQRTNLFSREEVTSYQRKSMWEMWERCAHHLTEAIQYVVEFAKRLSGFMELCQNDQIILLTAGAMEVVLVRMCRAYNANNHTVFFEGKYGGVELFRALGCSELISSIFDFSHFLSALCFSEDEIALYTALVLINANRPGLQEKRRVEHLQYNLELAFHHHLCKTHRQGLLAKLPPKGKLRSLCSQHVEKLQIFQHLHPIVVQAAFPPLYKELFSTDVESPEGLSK
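Stable Schneider cell line, Gal4 DNA-binding domain fused to ROR gamma, UAS-luciferase. Cmpd 1 hr RT → CuSO4 700 uM final → 20 hr RT → luciferase reagent 10 min → luminescence.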
LDHA block – LDHA (human) enzyme inhibition; 480,000 compounds, 0.15% hits; purified LDHA, NADH/diaphorase-resazurin fluorescence; active compounds read low; AID 1347041; activity change, % (values are at about 110 or 230 µM); in the data active means activity change below about -30%; inconclusive means mostly about -25% to -30%;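 further: plate controls were DMSO wells for no effect and wells without enzyme for full effect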
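Resorufin fluorescence (ex540/em590), read at 0 and 20 min after diaphorase/resazurin addition, reports the NADH left after a 5 min room-temperature reaction of 2 nM human LDH5 with 0.06 mM NADH and 0.2 mM pyruvate.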
TDP1 cell CPT – growth inhibition of DT40 Tdp1-/-;hTDP1 cells with camptothecin (screen for TDP1 inhibitors); chicken DT40 Tdp1-/-;hTDP1 cells + 20 nM CPT, ATP luminescence, 48 h; Potency, µM (titrated, usually from 46.2 µM), without a hit: at the top dose activity change, negative = growth inhibition, actives largely listed as inhibitors; 420,000 compounds, 12% hits; AID 686979; further: potency means the concentration at half of the fitted maximal effect; nearly all actives have a fitted effect of over 55% in size
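Cell growth measured by CellTiter-Glo luminescence after a minimum 48 h, 37 C compound exposure with 20 nM CPT in Tdp1-knockout DT40 cells stably expressing hTDP1, seeded 400/well; qHTS titration format.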
TDP1 cell noCPT – qHTS for Inhibitors of human tyrosyl-DNA phosphodiesterase 1 (TDP1): qHTS in cells in absence of CPT; DT40 Tdp1-/- hTDP1 cells, no CPT, ATP luminescence, 48 h; Potency, µM (top dose mostly 46.2 µM), for inactives: at the highest dose activity change, negative = growth inhibition, usual class: inhibitors; 420,000 compounds, 15% hits; AID 686978, 2013; further: potency means the concentration at half of the fitted maximal effect; nearly all actives have a fitted effect of over 55% in size
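Compound effects on proliferation are scored in DT40 Tdp1-/-;hTDP1 cells in the absence of CPT. ATP levels (CellTiter-Glo luminescence) are recorded after a ≥48 hr, 37 °C incubation.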
Gal4-VP16 FLuc – Gal4-VP16 reporter inhibition counter-screen. Drosophila S2 Gal4-VP16 UAS-luciferase, luminescence, 20 h. Potency, µM (highest dose often 53.6 µM), for inactives: at the highest dose activity, negative = inhibition, hits mostly inhibitors. 310,000 compounds, 3.5% hits. AID 2546;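 further: Gal4-VP16 expression switched on by copper sulfate through the metallothionein promoter; potency means the concentration at half of the fitted maximal effect; nearly all actives have a fitted effect of over 50% in size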
The depositor's hits bear a star; ? = inconclusive; · = no result shown; [ ] = another dose, or the depositor's remark. Rows were chosen to be rich in hits. Some 18% of all compounds tested hit in one or more screens of this group. Unless noted, the call rests on the fitted dose curve; in most records, active means well fitted curve in the direction sought with a large enough effect; inconclusive means small, poorly fitted or top-dose-only effect, or another doubt; inactive means no such curve, though single readings can be large; an effect the other way counts as inactive or inconclusive. Unless noted, on the % scale 0 is the no-effect control and ±100 the full control effect.

SMILES | IL1B secr inh | RORg inh | LDHA block | TDP1 cell CPT | TDP1 cell noCPT | Gal4-VP16 FLuc
Cc1ccc(Cn2c(CN3CCC(C(=O)NCc4cccnc4)CC3)cc3ccccc32)cc1 | · | · | -1 | ? | ? | ·
O=C(O)c1cccc(S(=O)(=O)Nc2cc(F)ccc2OCC(F)(F)F)c1 | · | · | -6 | · | · | ·
CC1CCc2nc(NC(=O)Cc3ccc(Cl)cc3)sc2C1 (configuration not stated) | · | · | -1 | ? | 18µM* | ·
CC(C)C[C@H]1CN([C@@H](CC(C)C)CN2CCC[C@@H]2CN2C(=O)C(=O)NC[C@@H]2Cc2ccccc2)C(=O)C(=O)N1CC1CCCCC1 | ? | · | -1 | ? | ? | ·
C/C=C(/C)C(=O)OC1c2c(ccc3ccc(=O)oc23)OC(C)(C)C1OC(=O)/C(C)=C\C (configuration not stated) | -10 | ? | 4 | ? | ? | 5%
Cc1ccccc1N=C1SC(CC(=O)Nc2ccc3ccccc3c2)C(=O)N1Cc1ccccn1 (configuration not stated) | ? | -10% | -5 | 18µM* | 21µM* | ?
COc1ccc(/C=C/C(=O)OCCN(C)C(C)(C)C)cc1 | · | · | 0 | · | · | ·
Cc1nc(C)c(C(=O)N2CCCC(C(=O)c3ccc4ccccc4c3)C2)s1 (configuration not stated) | -1 | ? | -15 | ? | 33µM* | -8%
COc1ccc2nc(SCC(=O)Nc3ccc4c(c3)OCCO4)[nH]c2c1 | 4 | 12% | 2 | -5% | -21% | 0%
CCCn1c(C)cc(C(=O)COC(=O)c2cc(S(=O)(=O)NCC(C)C)c(Cl)cc2Cl)c1C | -3 | ? | 3 | ? | 15µM* | 10%
O=c1c2ccccc2nc(-c2ccc(Cl)c(Cl)c2)n1O | 27 | ? | 3 | 6.5µM* | 5.2µM* | ?
CCCS(=O)(=O)NCCc1sc2nc(-c3ccc(Cl)cc3)nn2c1C | · | · | -17 | 5.2µM* | 8.2µM* | ·
CCc1ccc(NC(=O)CSc2nc3nccnc3c(=O)n2CCc2c[nH]c3ccccc23)cc1 | · | · | -4 | 8.2µM* | 4.1µM* | ·
Cc1sc2nc(CSc3ccccc3)nc(N3CCOCC3)c2c1C | -14 | 0% | 1 | ? | ? | -1%
CN(C)CCNC(=O)C(=O)NCC(c1cccnc1)N1CCN(c2ccc(F)cc2)CC1 (configuration not stated) | · | · | -1 | -15% | -23% | ·
CC(C)n1c(=N)c(C(=O)NCCc2ccccc2)cc2c(=O)n3ccccc3nc21 | -52* | -11% | -2 | -25% | ? | -4%
CCOC(=O)c1sc2nc(CSc3ccccc3)nc(N3CCC(C(N)=O)CC3)c2c1C | -116* | 39% | 0 | ? | 23µM* | 4%
CC(C)NC(=S)N1CCC(Cc2ccccc2)CC1 | -10 | 1.1µM* | -1 | ? | ? | -20%
O=C(NC1CCSc2ccccc21)C1CCCC1 (configuration not stated) | · | · | 1 | · | · | ·
O=C(CSc1ccc2ccccc2c1)Nc1nc2ccccc2[nH]1 | 26 | 11µM* | -5 | -30% | ? | ?
COc1cc(/C=C/c2nc(-c3ccccc3)nc(-c3ccccc3O)n2)cc(OC)c1OC | · | · | -5 | · | · | ·
c1ccc(-c2nc3ccccc3nc2-c2ccccn2)nc1 | 3 | 1% | 23 | 2% | -7% | -3%
COc1cccc(NC(=O)C2CCCN2S(=O)(=O)c2ccc3nc(-c4ccccc4)[nH]c3c2)c1 (configuration not stated) | · | · | 2 | · | · | ·
O=C(/C=C/Nc1cccc(F)c1)c1ccco1 | 5 | ? | -3 | -7% | -19% | ?
CCN(CC)c1ccc(NC(=O)CN2C(=O)CSc3ncccc32)c(C)c1 | 11 | 1% | -1 | 5.2µM* | 7.3µM* | -7%
SMILES | IL1B secr inh | RORg inh | LDHA block | TDP1 cell CPT | TDP1 cell noCPT | Gal4-VP16 FLuc
c1cncc(OC2CCN(Cc3ccc4c(c3)CN(Cc3ccc5c(c3)CCO5)CCO4)CC2)c1 | · | · | · | -9%[9.04 µM] | 18µM* | ·
CCOc1ccccc1Nc1nnc(SCc2nnc(-c3cc(OC)c(OC)c(OC)c3)o2)s1 | ? | 30% | -1 | ? | 13µM* | ?
CCOC(=O)C1CCCN(Cc2c(C(=O)N3CCOCC3)nc3ccccn23)C1 (configuration not stated) | -68* | -1% | 0 | 1% | -8% | -6%
Cc1sc2ccc3sccc3c2[n+]1C | -95* | 5% | -5 | 8.2µM* | 21µM* | -18%
C=CCOc1c(OC)cc(/C=N/Nc2cccc(C(=O)O)c2)c(Br)c1Br | 0 | 3% | -1 | 16µM* | 16µM* | 5%
COc1ccc(C(=O)NCC(c2ccc3c(c2)OCO3)N2CCN(c3ccc(OC)cc3)CC2)cc1 (configuration not stated) | -17 | · | 0 | 3.3µM* | 5.8µM* | ·
CCOC(=O)N(C)c1c(CC)nc2c(OCc3ccccc3C)cccn12 | 11 | · | 2 | ? | 15µM* | ·
COc1ccc(Cl)cc1NS(=O)(=O)c1cccc(C(=O)NC2CCN(Cc3ccccc3)CC2)c1 | -57* | · | -14 | ? | ? | ·
COc1ccc(NC(=O)C2CCCN(C(=O)c3cnn(-c4ccc(F)cc4)c3-n3cccc3)C2)cc1 (configuration not stated) | · | · | -4 | · | · | ·
O=S(=O)(NCCc1ncc2ccccn12)c1ccccc1 | · | · | 7 | · | · | ·
Cc1nc(N)nc(N)c1Oc1ccc(Cl)cc1 | 19 | · | -3 | 9.2µM* | ? | ·
Cc1cc(N2CCCCC2)nc2ccc(NC(=O)CCC(=O)N3CCN(c4ccccc4)CC3)cc12 | · | · | 2 | ? | 21µM* | ·
CCN(CC)S(=O)(=O)c1ccc2oc(C(=O)NCC3COc4ccccc4O3)c(C)c2c1 (configuration not stated) | -9 | 31% | -3 | ? | 23µM* | -12%
CCC1CCCCN1S(=O)(=O)c1ccccc1 (configuration not stated) | 17 | -13% | -2 | ? | ? | 0%
CNCCC=C1c2ccccc2CCc2ccccc21 | -64* | 16% | 0 | 9.2µM* | 21µM* | -3%
COC(=O)Nc1ccc2ccccc2c1 | · | · | 5 | · | · | ·
Cc1cc2cc(CNC(=O)c3ccc(C)c([N+](=O)[O-])c3)ccc2[nH]1 | -21 | ? | -2 | 21µM* | 10µM* | 1%
CC(C)(C(N)=O)N1CCN(c2ncc(C(F)(F)F)cc2Cl)CC1 | -20 | 40% | 2 | 15µM* | 15µM* | -17%
Cc1nc2c(OCc3ccc(Cl)cc3Cl)cccn2c1N(C)Cc1cccs1 | ? | · | -3 | ? | ? | ·
COc1ccc([C@H]2CN(c3ccc(OC)cc3)C(=O)[C@@H]2CC(=O)Nc2ccccc2)cc1 | ? | · | 5 | -17% | 13µM* | ·
